Records with an inconclusive call do not appear. The source made the active and inactive calls. Calls follow the shape of the dose curve; as a rule, active = well fitted curve in either direction with a large enough effect (not every such curve was filed as active); inconclusive = small, poorly fitted or top-dose-only effect, or another doubt; inactive = flat fitted curve, though single readings scatter.
Target: Mitogen-activated protein kinase 10 (Mus musculus) (UniProt Q61831)
Assay: JNK3 AlphaScreen Assay (AID 530);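 also: kinase came from lysate of stimulated human HepG2 cells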
Conditions: JNK3 lysate, c-Jun phosphorylation; series mostly up to 57.1 µM; activity change, negative = inhibition: at the top concentration
Excerpt: NIH Chemical Genomics Center [NCGC]
NIH Molecular Libraries Screening Centers Network [MLSCN]
The c-jun N-terminal kinase (JNK) family are serine/threonine protein kinases that phosphorylate c-jun, a component of the transcription factor […] (AP-1). JNK kinases are members of the mitogen-activated protein kinase family including the extracellular regulated kinases and p38 kinases. Three JNK genes (JNK 1, 2, and 3) have been identified in humans so far. JNK1 and JNK2 have a broad distribution and JNK3 is primarily found in neuronal tissues and cardiac myocytes.
JNK3 has been under consideration as a target for the treatment of neurodegenerative disorders. […] JNK pathway is also involved in pathological process in a mouse model of Parkinson's disease (Xia et al., 2001).
Given these potential tissue distributions and links to neuroprotection, JNK3 inhibitors should provide useful investigational tools to study the role of this kinase in several diseases including, arthritis, stroke, myocardial infarction, ischemic injury and Parkinson's disease.
A homogeneous AlphaScreen is developed to measure the activity of JNK3. AlphaScreen is a two bead-based proximity-dependent chemical energy transfer luminescent assay platform. The phosphorylation of a biotinylated c-jun substrate by JNK3 can be detected with an antibody raised against phosphorylated c-jun. This process brings streptavidin donor beads and Protein-A acceptor beads to within a proximity range of <200 nm, and subsequently lead a chemical luminescent reaction upon exciting donor beads with 680 nm laser excitation light. Inhibition of JNK3 activity by small molecules and subsequent decrease in the antibody binding to biotinylated c-jun could attenuate or abolish this chemical luminescent reaction.
Yang DD, Kuan CY, Whitmarsh AJ, Rincon M, Zheng TS, Davis RJ, Rakic P and Flavell RA (1997) Absence of excitotoxicity-induced apoptosis in the hippocampus of mice lacking the Jnk3 gene. Nature 389:865-870. [PMID: 9349820]
Herdegen T, Claret FX, Kallunki T, Martin-Villalba A, Winter C, Hunter T, and Karin M (1998) Lasting N-terminal phosphorylation of c-Jun and activation of c-Jun N-terminal kinases after neuronal injury. J.Neurosci. 18:5124-5135. [PMID: 9651196]
Xia XG, Harding T, Weller M, Bieneman A, Uney JB and Schulz JB (2001) Gene transfer of the JNK interacting protein-1 protects dopaminergic neurons in the MPTP model of Parkinson's disease. Proc.Natl.Acad.Sci.U.S.A. 98:10433-10438.
NCGC Assay Protocol Summary:
GST-cJun (1-79) (Stratagene, La Jolla CA, #205145) was biotnylated by PerkinElmer (PerkinElmer-BioSignalInc. Montreal, Canada) and was detectable by the streptavidin Donor beads. Anti-(phospho)cJun (Ser73) antibody was from UpState (Charlottesvilles, VA, #06-659). JNK3-containing lysates were generated from HepG2 cells and pre-activated by interleukin1-beta and tumor necrosis factor alpha. All reagents were stored at -20 C before using. Phosphorylated biotinylated-GST-cJun was recognized by Anti-(phospho)cJun (Ser73) antibody and this process brings acceptor and donor beads together. Therefore JNK3 phosphorylation of cJun can be measured by Alpha reading by EnVision (PerkinElmer, Boston, MA).
The composition of kinase buffer was (in mM) 20 tris- HCl (pH 7.6) 10 MgCl2, 1 DTT, and 0.1 Na3VO4 and 0.01% Tween-20. Beads were diluted in detection buffer containing (in mM) 20 tris-HCl (pH 7.7), 20 NaCl and 80 EDTA and 0.3% BSA. The assay was performed at room temperature. All compounds were screened as titrations from 0.6 nM to 46 uM final concentration. The assay was performed in 1536-well format (white solid bottom and untreated) as follows:
Sequence,Parameter,Value,Description
1,Reagent,3 uL,Biotin-GST-cJun, Anti-(phospho)cJun and pre-activated JNK3-containing lysates
2,Compound,23 nL,Final concentration was 0.6nM to 46uM
3,Time,15 minutes,Room Temperature
4,Reagent,1 uL,ATP final concentration 10uM
6,Reagent,0.5 uL,2ng/well bead mixture
[…]
% is scaled to controls: 0 for no effect and ±100 for the full control effect; potency is read from the fitted curve at half-maximal effect.

| Structure (SMILES) | activity change, negative = inhibition | Potency |
| --- | --- | --- |
| NC1CCN(c2cccc(Cl)n2)CC1 | 3.41% (inactive) |  |
| CCCCCCCCCCCCCCCC(=O)NCCO |  | inactive |
| CCCn1cnc2c1c(=O)n(CCCCC(C)=O)c(=O)n2C | -5.08% (inactive) |  |
| CN(C)CCCN1c2ccccc2CCc2ccccc21 |  | inactive |
| CCCCN1CCCC[C@H]1C(=O)Nc1c(C)cccc1C | 5.11% [at 25.6 µM] (inactive) |  |
| NS(=O)(=O)c1cc2c(cc1Cl)NC(CSCc1ccccc1)=NS2(=O)=O | 6.07% [at 25.6 µM] (inactive) |  |
| Cc1cc2nc3c(=O)[nH]c(=O)nc-3n(C[C@H](O)[C@H](O)[C@H](O)CO)c2cc1C | -0.321% (inactive) |  |
| CC12CCC(CC1)C(C)(C)O2 | 13.7% (inactive) |  |
| NC(=O)N/N=C/c1ccc([N+](=O)[O-])o1 | -6.7% (inactive) |  |
| CCCCOc1cc(C(=O)OCCN(CC)CC)ccc1N | -4.06% [at 25.6 µM] (inactive) |  |
| CCOc1ccc2ccccc2c1C(=O)N[C@@H]1C(=O)N2[C@@H]1SC(C)(C)[C@@H]2C(=O)O | -5.86% [at 25.6 µM] (inactive) |  |
| O=C(O)CN1C(=O)c2cccc3cccc(c23)C1=O | -14.1% (inactive) |  |
| Nc1ccc(S(=O)(=O)NC(=O)c2ccccc2)cc1 | -3.37% [at 25.6 µM] (inactive) |  |
| NC(N)=NCCC[C@H](N)C(=O)O | 4.84% (inactive) |  |
| COc1ccccc1O |  | inactive |
| Oc1cccc(O)c1 | 6.72% (inactive) |  |
| Cn1cc[nH]c1=S | -25.9% [at 25.6 µM] (inactive) |  |
| Cc1cccc(Nc2cc(Cl)nc(SCC(=O)O)n2)c1C | 0.662% [at 11.4 µM] (inactive) |  |
| CN(C)CCCN1c2ccccc2Sc2ccc(Cl)cc21 | -8.91% [at 25.6 µM] (inactive) |  |
| OCCN1CCN(CCCN2c3ccccc3Sc3ccc(Cl)cc32)CC1 |  | inactive |

| Structure (SMILES) | activity change, negative = inhibition | Potency |
| --- | --- | --- |
| c1ccc2c(CC3=NCCN3)cccc2c1 | 3.04% [at 25.6 µM] (inactive) |  |
| NC(=O)c1ncn([C@@H]2O[C@H](CO)[C@@H](O)[C@H]2O)n1 | 5.64% (inactive) |  |
| NCCNCCNCCNCCN | 18.7% (inactive) |  |
| NCCNCCNCCN | 9% (inactive) |  |
| C[C@H](N)[C@H](O)c1cccc(O)c1 | 3.73% [at 25.6 µM] (inactive) |  |
| CCN(CC)CCOC(=O)C1(C2CCCCC2)CCCCC1 |  | inactive |
| Cc1c(O)cccc1C(=O)N[C@@H](CSc1ccccc1)[C@H](O)CN1C[C@H]2CCCC[C@H]2C[C@H]1C(=O)NC(C)(C)C | -12.7% (inactive) |  |
| O=C1O[C@H]([C@@H](O)CO)C(O)=C1O | 0.323% (inactive) |  |
| Nc1ccc(S(=O)(=O)Nc2nccs2)cc1 |  | inactive |
| Nc1ccc(S(=O)(=O)Nc2ccc(Cl)nn2)cc1 | 6.58% [at 25.6 µM] (inactive) |  |
| COc1ccc(Cl)cc1C(=O)NCCc1ccc(S(=O)(=O)NC(=O)NC2CCCCC2)cc1 |  | inactive |
| CC(=O)c1ccc2c(c1)N(CCCN(C)C)c1ccccc1S2 | -6.72% [at 25.6 µM] (inactive) |  |
| COc1ccc2c(c1)C(=O)N(CCc1ccc(S(=O)(=O)NC(=O)NC3CCCCC3)cc1)C(=O)C2(C)C | -2.93% [at 25.6 µM] (inactive) |  |
| Cc1c(Cl)cccc1Nc1ccccc1C(=O)O | -2.91% [at 25.6 µM] (inactive) |  |
| CN(C)CCC=C1c2ccccc2CCc2ccccc21 |  | inactive |
| O=C(CCCN1CCN(c2ccccn2)CC1)c1ccc(F)cc1 | -0.118% [at 25.6 µM] (inactive) |  |
| O=c1cc(CO)occ1O | 8.98% (inactive) |  |
| CCN(CC)CCNC(=O)c1cc(Cl)c(N)cc1OC |  | inactive |
| C=Cc1c(C)c2cc3[nH]c(cc4nc(cc5nc(cc1[nH]2)C(C)=C5CCC(=O)O)C(CCC(=O)O)=C4C)c(C)c3C=C |  | 398 nM [activator] (active) |
| N=c1c[n+](N2CCOCC2)[n-]o1 | 1.52% (inactive) |  |

Reference: PubChem BioAssay (NCATS)
